Laboratory results taken from PubChem BioAssay (NCI).
Values joined by “and” are separate entries in the source; they are usually repeats but may differ in a detail not shown here. Equal values may be shown once. About 83,000 compounds went through this panel and 20% of them were active in at least one assay; those are over-represented in the sample as a whole.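 Testing used 96-well plates and a 48-hour single-concentration exposure. Example: -40 means 40% of the starting cells died.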 Active and inactive are the calls of the source.

The compounds below were run on MOLT-4 leukemia (assay: NCI-60 one-dose screen, 48 h (100 = growth as untreated, 0 = no growth, -100 = all killed)). Settings: 10 µM unless noted.
Procedure: Growth inhibition of the MOLT-4 human tumor cell line is measured as a screen for anti-cancer activity. Cells are grown in 96 well plates and exposed to the test compound for 48 hours. Compounds are tested at a single concentration, which is 10^-5 M for most compounds. The reported endpoint is percent growth (GI% or GIPRCNT), where numbers from 0 - 100% represent growth inhibition, and numbers from -100% - 0 represent cell death. For example, a value of 40 represents 60% growth inhibition. A value of 0 means no net growth occurred over the course of the experiment. A value of -40 indicates 40% of cells at the beginning of the experiment died by the end of the experiment. A value of -100 means all cells are dead at the end of the experiment.
NCI-60 Human Tumor Cell Lines Screen was performed using the standard one-dose NCI protocol, which is described in more detail at https://dtp.cancer.gov/discovery_development/nci-60/default.htm.
Compounds with GIPRCNT values below 10 were considered active. Activity score was based on GIPRCNT using the following formula: […]
Score is 0 for GIPRCNT values of 100 or above, 50 for GIPRCNT values of 0, and 100 for GIPRCNT values of -100.

Structure (SMILES)	growth
Nc1ncnc2c1ncn2C1OC(COP(=O)(O)O)C(O)C1O (stereo not given)	109% (inactive)
O=c1n(CC2CO2)c(=O)n(CC2CO2)c(=O)n1CC1CO1 (stereo not given)	19.2% (inactive)
NN1CCOC(c2ccccc2)C1 (stereo not given)	76.1% (inactive)
Oc1ccc(Cc2ccccc2Cl)c(O)c1	88.7% (inactive)
CC(C)C(C)(C)c1ccc(O)cc1	106% (inactive)
NC(=O)NCCCC(N)C(=O)O (stereo not given)	88.7% (inactive)
CCCCCCCCCCCCCCCc1ccc(N)c(OC2OC(CO)C(O)C(O)C2O)c1 (stereo not given)	60.8% (inactive)
CC1(C)COC(=S)N1	108% (inactive)
Cc1cc(-c2cc(C)c(O)c(C)c2)cc(C)c1O	74.9% (inactive)
CCCCCCCCCCCCCCCCC(C(=O)O)C(O)(CC(=O)O)C(=O)O (stereo not given)	90.3% (inactive) and 1.35% (active)
COc1cc(C(O)C2C(=O)OCC2C2(c3ccc4c(c3)OCO4)SCCCS2)cc(OC)c1OC (stereo not given)	94% (inactive)
c1ccc(CNCCNCc2ccccc2)cc1	105% (inactive)
Cn1cnc([N+](=O)[O-])c1Sc1ncn[nH]1	121% (inactive)
O=C1C=C(Nc2ccccc2)c2ccccc2C1=O	72.7% (inactive) and 87% (inactive)
OCCN1CCCCCCC1	106% (inactive)
O=CN1CCCCC1	121% (inactive)
c1ccc2c(c1)OC1OC2Oc2ccccc21	95.4% (inactive)
CCCCOc1ccc(Nc2cc(Cl)ccc2C(=O)O)cn1	94.6% (inactive) and 108% (inactive)
CN1CNC(=O)NC1	99.9% (inactive) and 85.2% (inactive)
O=[N+]([O-])c1cccc(SSc2cccc([N+](=O)[O-])c2)c1	82.1% (inactive)

Structure (SMILES)	growth
O=c1[nH]cnc2c1ncn2C1OC(CO)C(O)C1O (stereo not given)	93% (inactive) and 76% (inactive) and 105% (inactive)
OC1COC(OCc2ccccc2)C(O)C1O (stereo not given)	98.9% (inactive)
CCN(CCNS(C)(=O)=O)c1ccc(N)c(C)c1	66.3% (inactive) and 96.3% (inactive)
COc1ccc(C(=O)CC(c2ccccc2)C(C#N)c2ccccc2)cc1 (stereo not given)	76.4% (inactive)
COc1ccc2cc1Oc1ccc(cc1)C[C@H]1c3cc(c(OC)cc3CCN1C)Oc1c(OC)c(OC)cc3c1[C@H](C2)N(C)CC3	28.2% (inactive)
NC1CCC(C(=O)O)CC1 (stereo not given)	107% (inactive) and 98% (inactive)
CCCCOC(=O)/C=C\C(=O)NC(N)=O	65.4% (inactive)
Nc1nc(N)c2[nH]cnc2n1	92.6% (inactive)
Brc1ccc(SSc2ccc(Br)cc2)cc1	4.43% (active)
Nc1ccc2c(O)cc(S(=O)(=O)O)cc2c1	87.3% (inactive) and 92.5% (inactive)
CC(=O)OCC1OC(OC(C)=O)C(OC(C)=O)C(OC(C)=O)C1OC(C)=O (stereo not given)	98.9% (inactive) and 99.9% (inactive)
CC[C@H](CC[C@@H](C)[C@H]1CC[C@H]2[C@@H]3CC=C4C[C@@H](O)CC[C@]4(C)[C@H]3CC[C@]12C)C(C)C	108% (inactive) and 103% (inactive)
C#CCOC(=O)Nc1ccccc1	104% (inactive)
Cc1cc2ccccc2cn1	112% (inactive) and 88.7% (inactive)
COc1ccc(N/C=C/C2=[N+](C)c3ccccc3C2(C)C)c(OC)c1	104% (inactive)
c1ccc(-c2nc3ccccc3s2)cc1	103% (inactive)
CC(C)NC(=O)N/C=C(\C#N)C(N)=O	106% (inactive)
O=C1OC(C(O)C(O)CO)C(O)=C1O (stereo not given)	121% (inactive) and 105% (inactive)
Cc1ccc(S(=O)(=O)c2ccccc2)cc1	32.5% (inactive)
O=C(O)/C=C\C(=O)Nc1cccc2ccccc12	77.2% (inactive) and 84.1% (inactive)
